# Paper PMC7862700, “An all-to-all approach to the identification of sequence-specific readers for epigenetic DNA modifications on cytosine”
# How the values were obtained:
# Test in all cases: DAPPL (digital affinity profiling via proximity ligation, sequencing); 10 mM Tris-HCl pH 7.5, 50 mM NaCl, 1 mM DTT, 4% glycerol, room temperature, 30 min; GST-TFs on glutathione beads, 16-mer random dsDNA library, 0.1% formaldehyde crosslink after washing; high values mean tight binding
# Details in all cases: protein: recombinant; tags: N-terminal GST; dsDNA, one strand shown
# FLI1 = molecular target: T1, FLI1 (Homo sapiens, UniProt Q01543 1-452)
# T1 sequence: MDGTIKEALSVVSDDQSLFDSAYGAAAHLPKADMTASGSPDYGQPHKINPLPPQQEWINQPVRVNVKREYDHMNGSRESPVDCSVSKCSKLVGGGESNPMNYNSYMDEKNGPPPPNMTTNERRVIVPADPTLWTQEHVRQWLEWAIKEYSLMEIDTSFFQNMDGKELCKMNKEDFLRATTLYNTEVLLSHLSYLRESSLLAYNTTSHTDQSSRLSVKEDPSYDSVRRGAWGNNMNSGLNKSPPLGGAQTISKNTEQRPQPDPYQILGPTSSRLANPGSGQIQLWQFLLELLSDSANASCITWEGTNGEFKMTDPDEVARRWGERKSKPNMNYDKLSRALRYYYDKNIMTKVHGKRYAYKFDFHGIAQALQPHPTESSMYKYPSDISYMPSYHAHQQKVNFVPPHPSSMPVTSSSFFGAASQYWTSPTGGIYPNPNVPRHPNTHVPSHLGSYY
# Outline: (§1)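 Each value of binding signal is a hexamer's read frequency for a factor divided by the same hexamer's frequency in the tag-only sample. Barcoded, bead-captured GST fusions of human transcription factors made in yeast were pooled with that sample and incubated with 200 nmole of a random double-stranded 16-mer DNA library in Tris/NaCl/DTT/glycerol buffer at room temperature for 30 min. Washing, 0.1% formaldehyde crosslinking, proximity ligation, PCR and Illumina NextSeq500 sequencing followed.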
# ELK1 = molecular target: T2, ELK1 (Homo sapiens, UniProt P19419 1-428)
# T2 sequence: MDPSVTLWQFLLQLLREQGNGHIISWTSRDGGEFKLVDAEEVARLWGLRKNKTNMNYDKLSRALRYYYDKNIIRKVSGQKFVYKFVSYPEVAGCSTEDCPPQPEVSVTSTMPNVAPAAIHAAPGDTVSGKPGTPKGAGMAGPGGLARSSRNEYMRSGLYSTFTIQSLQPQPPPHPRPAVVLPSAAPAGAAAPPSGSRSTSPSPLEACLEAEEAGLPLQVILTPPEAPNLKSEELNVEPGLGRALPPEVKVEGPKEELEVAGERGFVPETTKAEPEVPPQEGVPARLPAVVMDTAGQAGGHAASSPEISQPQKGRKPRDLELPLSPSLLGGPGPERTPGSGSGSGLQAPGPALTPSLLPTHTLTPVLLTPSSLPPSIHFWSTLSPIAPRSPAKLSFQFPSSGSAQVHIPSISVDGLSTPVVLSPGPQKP
# Outline: as §1
# GABPA = molecular target: T3, GABPA (Homo sapiens, UniProt Q06546 1-454)
# T3 sequence: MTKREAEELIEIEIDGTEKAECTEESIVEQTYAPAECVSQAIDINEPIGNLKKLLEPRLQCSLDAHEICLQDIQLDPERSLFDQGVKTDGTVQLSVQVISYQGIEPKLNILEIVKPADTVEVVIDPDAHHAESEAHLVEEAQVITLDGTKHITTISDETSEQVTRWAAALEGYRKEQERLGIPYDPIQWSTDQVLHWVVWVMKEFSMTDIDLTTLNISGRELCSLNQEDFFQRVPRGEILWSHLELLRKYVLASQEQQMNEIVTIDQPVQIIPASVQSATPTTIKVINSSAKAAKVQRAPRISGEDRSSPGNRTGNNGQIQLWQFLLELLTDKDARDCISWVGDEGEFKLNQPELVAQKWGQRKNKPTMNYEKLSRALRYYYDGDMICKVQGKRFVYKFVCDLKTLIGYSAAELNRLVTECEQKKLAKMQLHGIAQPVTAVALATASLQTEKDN
# Outline: as §1
# ERG = molecular target: T4, ERG (Homo sapiens, UniProt P11308 1-479)
# T4 sequence: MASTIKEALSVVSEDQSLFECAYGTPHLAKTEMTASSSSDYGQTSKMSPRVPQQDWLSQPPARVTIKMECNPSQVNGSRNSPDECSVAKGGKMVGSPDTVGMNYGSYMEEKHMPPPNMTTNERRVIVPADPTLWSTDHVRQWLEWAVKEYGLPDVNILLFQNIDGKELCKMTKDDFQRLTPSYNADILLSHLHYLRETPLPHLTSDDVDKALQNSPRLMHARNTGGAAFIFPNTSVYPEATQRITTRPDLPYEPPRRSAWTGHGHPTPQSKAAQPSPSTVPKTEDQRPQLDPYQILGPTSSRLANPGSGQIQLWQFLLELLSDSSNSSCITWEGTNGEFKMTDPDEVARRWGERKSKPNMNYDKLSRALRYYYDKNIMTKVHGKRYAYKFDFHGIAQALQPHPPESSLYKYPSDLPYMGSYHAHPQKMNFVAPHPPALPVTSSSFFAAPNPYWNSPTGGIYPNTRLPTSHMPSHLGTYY
# Outline: as §1
# ELF1 = ELF1 (Homo sapiens, UniProt P32519 1-619)
# Outline: as §1
# EHF = molecular target: T5, EHF (Homo sapiens, UniProt Q9NZC4 1-300)
# T5 sequence: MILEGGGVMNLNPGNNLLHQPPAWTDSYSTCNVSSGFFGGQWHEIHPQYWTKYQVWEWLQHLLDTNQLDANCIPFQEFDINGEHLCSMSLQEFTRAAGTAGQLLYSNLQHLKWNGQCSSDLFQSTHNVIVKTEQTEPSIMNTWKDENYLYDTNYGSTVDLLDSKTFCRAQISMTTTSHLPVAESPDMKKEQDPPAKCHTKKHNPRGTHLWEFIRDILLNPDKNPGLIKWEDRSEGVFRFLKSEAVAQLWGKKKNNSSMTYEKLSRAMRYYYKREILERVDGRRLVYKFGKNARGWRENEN
# Outline: as §1
# SPIB = SPIB (Homo sapiens, UniProt Q01892 1-262)
# Outline: as §1
# ELK3 = molecular target: T6, ELK3 (Homo sapiens, UniProt P41970 1-407)
# T6 sequence: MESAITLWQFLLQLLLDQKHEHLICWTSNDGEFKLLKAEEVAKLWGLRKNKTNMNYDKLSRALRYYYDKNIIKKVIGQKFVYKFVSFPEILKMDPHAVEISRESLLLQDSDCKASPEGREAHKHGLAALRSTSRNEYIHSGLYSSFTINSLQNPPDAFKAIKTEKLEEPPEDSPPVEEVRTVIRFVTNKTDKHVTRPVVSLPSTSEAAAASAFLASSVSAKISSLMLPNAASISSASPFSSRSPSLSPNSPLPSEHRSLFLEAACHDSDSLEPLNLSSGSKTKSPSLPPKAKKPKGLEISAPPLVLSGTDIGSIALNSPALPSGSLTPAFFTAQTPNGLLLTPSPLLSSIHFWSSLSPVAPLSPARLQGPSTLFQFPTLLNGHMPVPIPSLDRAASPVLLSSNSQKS
# Outline: as §1
# FEV = molecular target: T7, FEV (Homo sapiens, UniProt Q99581 1-238)
# T7 sequence: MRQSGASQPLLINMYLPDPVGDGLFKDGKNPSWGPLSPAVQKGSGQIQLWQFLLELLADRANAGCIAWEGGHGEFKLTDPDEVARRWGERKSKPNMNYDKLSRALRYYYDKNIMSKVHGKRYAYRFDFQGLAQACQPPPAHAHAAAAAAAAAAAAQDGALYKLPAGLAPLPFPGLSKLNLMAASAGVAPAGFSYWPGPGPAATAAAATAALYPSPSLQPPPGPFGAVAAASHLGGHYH
# Outline: as §1
# ETV5 = ETV5 (Homo sapiens, UniProt P41161 1-510)
# Outline: as §1
# SPIC = molecular target: T8, SPIC (Homo sapiens, UniProt Q8N5J4 1-248)
# T8 sequence: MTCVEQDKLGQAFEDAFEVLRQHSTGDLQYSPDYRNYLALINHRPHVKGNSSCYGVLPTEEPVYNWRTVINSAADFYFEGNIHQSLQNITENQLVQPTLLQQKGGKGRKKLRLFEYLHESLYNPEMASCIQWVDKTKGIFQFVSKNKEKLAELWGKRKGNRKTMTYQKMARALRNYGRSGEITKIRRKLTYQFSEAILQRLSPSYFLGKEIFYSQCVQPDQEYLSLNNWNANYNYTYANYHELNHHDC
# Outline: as §1
# ELF4 = ELF4 (Homo sapiens, UniProt Q99607 1-663)
# Outline: as §1
# ELK4 = molecular target: T9, ELK4 (Homo sapiens, UniProt P28324-2 1-405)
# T9 sequence: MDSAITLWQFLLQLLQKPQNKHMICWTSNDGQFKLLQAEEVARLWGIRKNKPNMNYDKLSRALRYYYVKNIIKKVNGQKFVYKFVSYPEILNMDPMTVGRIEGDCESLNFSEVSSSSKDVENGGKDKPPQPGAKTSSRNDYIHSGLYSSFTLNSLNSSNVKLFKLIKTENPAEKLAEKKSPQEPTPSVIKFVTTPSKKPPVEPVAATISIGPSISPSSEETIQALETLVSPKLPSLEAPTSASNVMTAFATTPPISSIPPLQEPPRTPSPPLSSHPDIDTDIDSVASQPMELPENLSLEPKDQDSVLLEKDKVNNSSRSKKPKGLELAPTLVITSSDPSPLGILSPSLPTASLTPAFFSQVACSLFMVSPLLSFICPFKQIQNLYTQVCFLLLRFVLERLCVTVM
# Outline: as §1
# ELF3 = molecular target: T10, ELF3 (Homo sapiens, UniProt P78545 1-371)
# T10 sequence: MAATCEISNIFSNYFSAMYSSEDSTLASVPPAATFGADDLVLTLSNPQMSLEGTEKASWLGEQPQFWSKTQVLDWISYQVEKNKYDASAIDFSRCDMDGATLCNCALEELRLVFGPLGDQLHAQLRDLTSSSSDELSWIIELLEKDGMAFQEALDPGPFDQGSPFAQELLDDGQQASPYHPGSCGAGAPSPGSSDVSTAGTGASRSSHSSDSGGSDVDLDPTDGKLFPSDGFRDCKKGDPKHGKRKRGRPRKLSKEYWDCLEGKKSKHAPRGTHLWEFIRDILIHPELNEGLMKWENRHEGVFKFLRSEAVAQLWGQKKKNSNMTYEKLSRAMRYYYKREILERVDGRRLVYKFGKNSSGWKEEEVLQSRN
# Outline: as §1
# CRX = CRX (Homo sapiens, UniProt O43186 1-299)
# Outline: as §1
# ETV1 = ETV1 (Homo sapiens, UniProt P50549 1-477)
# Outline: as §1
# SPI1 = SPI1 (Homo sapiens, UniProt P17947 1-270)
# Outline: as §1
# ELF1, sequence (P32519 whole entry): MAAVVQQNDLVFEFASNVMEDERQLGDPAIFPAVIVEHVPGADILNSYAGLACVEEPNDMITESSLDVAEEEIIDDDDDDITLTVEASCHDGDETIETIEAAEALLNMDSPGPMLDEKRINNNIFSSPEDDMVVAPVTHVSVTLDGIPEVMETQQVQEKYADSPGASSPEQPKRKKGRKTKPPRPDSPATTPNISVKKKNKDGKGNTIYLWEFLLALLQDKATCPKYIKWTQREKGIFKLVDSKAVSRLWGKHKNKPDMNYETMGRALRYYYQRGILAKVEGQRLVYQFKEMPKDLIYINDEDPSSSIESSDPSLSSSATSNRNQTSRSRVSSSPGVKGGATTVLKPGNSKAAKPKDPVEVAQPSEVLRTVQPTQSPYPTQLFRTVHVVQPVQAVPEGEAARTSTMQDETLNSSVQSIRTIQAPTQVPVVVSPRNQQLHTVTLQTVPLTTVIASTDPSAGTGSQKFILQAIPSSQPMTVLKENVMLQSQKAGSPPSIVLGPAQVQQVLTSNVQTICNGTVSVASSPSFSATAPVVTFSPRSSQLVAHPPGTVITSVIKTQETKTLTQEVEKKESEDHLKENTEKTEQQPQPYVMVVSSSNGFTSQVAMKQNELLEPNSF
# ETV5, sequence (P41161 whole entry): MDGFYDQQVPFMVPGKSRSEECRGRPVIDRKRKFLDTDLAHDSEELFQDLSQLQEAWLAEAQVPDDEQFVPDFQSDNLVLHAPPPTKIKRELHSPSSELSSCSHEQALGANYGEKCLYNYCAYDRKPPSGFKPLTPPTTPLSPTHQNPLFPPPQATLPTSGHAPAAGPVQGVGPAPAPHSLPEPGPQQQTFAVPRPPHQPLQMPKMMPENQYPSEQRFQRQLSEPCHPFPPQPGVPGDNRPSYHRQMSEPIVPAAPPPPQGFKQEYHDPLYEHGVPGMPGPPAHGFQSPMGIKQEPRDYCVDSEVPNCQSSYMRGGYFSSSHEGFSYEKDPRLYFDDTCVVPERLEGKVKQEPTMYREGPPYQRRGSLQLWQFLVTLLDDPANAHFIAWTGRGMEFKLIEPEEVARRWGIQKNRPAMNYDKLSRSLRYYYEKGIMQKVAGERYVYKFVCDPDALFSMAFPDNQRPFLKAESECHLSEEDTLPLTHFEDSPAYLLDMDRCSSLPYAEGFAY
# SPIB, sequence (Q01892 whole entry): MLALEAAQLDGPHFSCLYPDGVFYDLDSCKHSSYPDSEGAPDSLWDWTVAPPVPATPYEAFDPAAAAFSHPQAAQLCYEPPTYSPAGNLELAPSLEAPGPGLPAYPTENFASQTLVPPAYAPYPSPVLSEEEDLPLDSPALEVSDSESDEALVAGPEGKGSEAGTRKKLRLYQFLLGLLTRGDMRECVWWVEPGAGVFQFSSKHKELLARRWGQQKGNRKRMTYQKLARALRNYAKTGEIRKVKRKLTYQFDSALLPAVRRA
# ELF4, sequence (Q99607 whole entry): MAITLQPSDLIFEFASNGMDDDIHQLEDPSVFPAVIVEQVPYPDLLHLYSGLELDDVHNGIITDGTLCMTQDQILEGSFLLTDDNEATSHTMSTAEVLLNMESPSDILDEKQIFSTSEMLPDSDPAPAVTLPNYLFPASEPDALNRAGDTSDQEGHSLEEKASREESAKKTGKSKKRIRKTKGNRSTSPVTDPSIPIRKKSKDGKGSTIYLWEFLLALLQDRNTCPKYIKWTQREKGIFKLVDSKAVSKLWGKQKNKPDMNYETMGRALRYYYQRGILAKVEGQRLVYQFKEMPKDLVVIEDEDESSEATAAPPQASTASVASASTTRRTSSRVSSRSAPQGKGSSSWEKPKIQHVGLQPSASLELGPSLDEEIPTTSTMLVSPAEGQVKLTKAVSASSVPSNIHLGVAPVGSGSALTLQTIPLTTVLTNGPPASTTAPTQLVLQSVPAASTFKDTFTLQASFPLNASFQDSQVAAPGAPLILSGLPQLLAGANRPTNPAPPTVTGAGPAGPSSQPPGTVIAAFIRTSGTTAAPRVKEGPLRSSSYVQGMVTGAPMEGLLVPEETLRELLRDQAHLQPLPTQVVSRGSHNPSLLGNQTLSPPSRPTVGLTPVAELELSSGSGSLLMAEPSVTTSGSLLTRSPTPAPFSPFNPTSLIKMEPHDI
# ETV1, sequence (P50549 whole entry): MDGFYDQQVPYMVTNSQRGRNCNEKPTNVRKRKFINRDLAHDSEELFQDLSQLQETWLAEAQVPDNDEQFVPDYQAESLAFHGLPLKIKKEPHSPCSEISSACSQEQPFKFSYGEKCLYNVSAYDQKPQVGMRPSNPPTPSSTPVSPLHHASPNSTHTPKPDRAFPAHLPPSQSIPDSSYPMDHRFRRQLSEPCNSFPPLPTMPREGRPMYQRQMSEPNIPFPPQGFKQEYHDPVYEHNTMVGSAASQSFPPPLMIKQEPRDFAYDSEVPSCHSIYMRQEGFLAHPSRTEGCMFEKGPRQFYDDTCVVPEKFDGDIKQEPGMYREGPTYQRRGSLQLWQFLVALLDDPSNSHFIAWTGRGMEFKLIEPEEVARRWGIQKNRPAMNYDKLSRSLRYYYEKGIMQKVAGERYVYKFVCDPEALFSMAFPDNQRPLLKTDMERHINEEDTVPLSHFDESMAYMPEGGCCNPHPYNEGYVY
# CRX, sequence (O43186 whole entry): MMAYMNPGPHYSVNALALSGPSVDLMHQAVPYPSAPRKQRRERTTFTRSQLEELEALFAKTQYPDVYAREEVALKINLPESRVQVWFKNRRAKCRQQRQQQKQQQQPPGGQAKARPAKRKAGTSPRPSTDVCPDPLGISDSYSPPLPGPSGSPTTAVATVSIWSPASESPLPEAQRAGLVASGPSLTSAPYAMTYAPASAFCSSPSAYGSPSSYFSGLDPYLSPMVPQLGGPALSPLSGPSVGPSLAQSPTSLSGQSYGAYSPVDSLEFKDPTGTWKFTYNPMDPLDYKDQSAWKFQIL
Sequence,binding signal (FLI1),binding signal (ELK1),binding signal (GABPA),binding signal (ERG),binding signal (ELF1),binding signal (EHF),binding signal (SPIB),binding signal (ELK3),binding signal (FEV),binding signal (ETV5),binding signal (SPIC),binding signal (ELF4),binding signal (ELK4),binding signal (ELF3),binding signal (CRX),binding signal (ETV1),binding signal (SPI1)
GGGCTA,"1.1 fold enrichment (6-mer frequency, TF over GST control)","1.05 fold enrichment (6-mer frequency, TF over GST control)","1.08 fold enrichment (6-mer frequency, TF over GST control)","1.16 fold enrichment (6-mer frequency, TF over GST control)","1.16 fold enrichment (6-mer frequency, TF over GST control)","1.18 fold enrichment (6-mer frequency, TF over GST control)","1.15 fold enrichment (6-mer frequency, TF over GST control)","1.06 fold enrichment (6-mer frequency, TF over GST control)","1.04 fold enrichment (6-mer frequency, TF over GST control)","1.06 fold enrichment (6-mer frequency, TF over GST control)","1.23 fold enrichment (6-mer frequency, TF over GST control)","1.17 fold enrichment (6-mer frequency, TF over GST control)","1.29 fold enrichment (6-mer frequency, TF over GST control)","1 fold enrichment (6-mer frequency, TF over GST control)","1.15 fold enrichment (6-mer frequency, TF over GST control)","1.11 fold enrichment (6-mer frequency, TF over GST control)",
CCAATG,"1.14 fold enrichment (6-mer frequency, TF over GST control)","1.11 fold enrichment (6-mer frequency, TF over GST control)","1.14 fold enrichment (6-mer frequency, TF over GST control)","1 fold enrichment (6-mer frequency, TF over GST control)","1.15 fold enrichment (6-mer frequency, TF over GST control)","1.03 fold enrichment (6-mer frequency, TF over GST control)","1.15 fold enrichment (6-mer frequency, TF over GST control)","1.08 fold enrichment (6-mer frequency, TF over GST control)","1.1 fold enrichment (6-mer frequency, TF over GST control)","1.03 fold enrichment (6-mer frequency, TF over GST control)","1.03 fold enrichment (6-mer frequency, TF over GST control)","1.13 fold enrichment (6-mer frequency, TF over GST control)","1.13 fold enrichment (6-mer frequency, TF over GST control)","1.05 fold enrichment (6-mer frequency, TF over GST control)",,"1.06 fold enrichment (6-mer frequency, TF over GST control)","1.08 fold enrichment (6-mer frequency, TF over GST control)"
